Rab9 prom act = activators of Rab9 promoter; Huh7 Rab9 promoter-luciferase reporter, luminescence, 24 h; Potency, µM (top dose mostly 9.22 µM), for inactives: at the highest dose activation, negative = inhibition, most hits filed as activators; 320,000 compounds, 2.8% hits; AID 485297; note: % of control where 0% means no effect; nearly all actives have a fitted effect of over 60% in size
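Luminescence read-out: Huh7 cells stably expressing Rab9-luciferase, treated 24 h with compound at 37 °C, then lysed with luciferase reagent for 10 min at ambient before reading.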
SMN2 splice up = enhancers of SMN2 splice variant expression; HEK293 SMN2-luciferase splicing reporter, luminescence, 30-36 h; Potency, µM (series often up to 46.1 µM), without a hit: at the highest dose activity change, positive = activation, actives largely listed as activators; 210,000 compounds, 2.8% hits; note: % of control where 0% means no effect; nearly all actives have a fitted effect of over 55% in size
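qHTS luciferase splicing reporter: luminescence rises when SMN2 exon 7 is included in transfected HEK293 cells. Compound exposure lasted 30-36 h at 37C, with 4.5 mM final sodium butyrate as control, followed by a ONE-Glo read.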
NPC1 prom act = activates the NPC1 promoter; 320,000 compounds, 2.4% hits; AID 485313; Huh7 NPC1 promoter luciferase reporter, 24 h; Potency, µM (top dose mostly 9.22 µM), without a hit: at the highest dose activation, actives largely listed as activators; note: % of control where 0% means no effect; nearly all actives have a fitted effect of over 60% in size
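Luciferase expression driven by the NPC1 promoter was measured in stably transfected Huh7 cells after a 24 h compound incubation, using a luciferase reagent and a luminescence read.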
Luc counter = blocks Kinase-Glo luciferase, a counter-screen artifact | Q27757 | Kinase-Glo luciferase, ATP luminescence, 8 min | Potency, µM (highest dose often 38.3 µM), without a hit: at the highest dose activity change, negative = inhibition, actives largely listed as inhibitors | 200,000 compounds, 0.28% hits | AID 1379; note: % is set by controls: 0 for no effect and ±100 for the full control effect; nearly all actives have a fitted effect of over 60% in size
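Compound is pinned into ATP-containing buffer (10 uM ATP, imidazole pH 7.2, 7 mM MgCl2). Kinase-Glo luciferase reagent is then added. Light output is recorded following an 8-min room-temperature incubation.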
FLuc counter = inhibits or activates purified firefly luciferase, miR-21 counter-screen. purified FLuc, Km substrates, luminescence inhibition. Potency, µM (highest dose often 57.5 µM), without a hit: at the highest dose activity change, negative = inhibition, most hits filed as inhibitors. 360,000 compounds, 6.9% hits. AID 588342;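 note: plate controls were vehicle for no effect and reference inhibitor for full effect; nearly all actives have a fitted effect of over 55% in size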
Target sequence (P08659 whole entry, looked up): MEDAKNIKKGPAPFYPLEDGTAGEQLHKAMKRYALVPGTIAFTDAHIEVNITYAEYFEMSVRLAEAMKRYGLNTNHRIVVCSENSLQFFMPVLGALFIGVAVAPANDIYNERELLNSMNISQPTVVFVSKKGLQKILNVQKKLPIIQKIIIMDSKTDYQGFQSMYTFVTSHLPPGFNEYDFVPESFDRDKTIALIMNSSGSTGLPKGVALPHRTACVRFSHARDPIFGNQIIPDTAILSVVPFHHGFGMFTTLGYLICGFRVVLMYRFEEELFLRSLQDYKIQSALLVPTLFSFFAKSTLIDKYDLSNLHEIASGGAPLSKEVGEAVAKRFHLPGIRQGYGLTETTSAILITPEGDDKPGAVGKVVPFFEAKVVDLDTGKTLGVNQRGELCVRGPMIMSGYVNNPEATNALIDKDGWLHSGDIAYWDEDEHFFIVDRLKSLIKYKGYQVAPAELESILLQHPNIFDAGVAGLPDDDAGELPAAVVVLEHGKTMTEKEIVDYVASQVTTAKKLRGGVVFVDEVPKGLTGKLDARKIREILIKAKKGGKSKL
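Purified P. pyralis luciferase (10nM final) with 10uM D-luciferin and 10uM ATP (Km levels) in 50mM Tris acetate pH 7.5, 10mM Mg acetate, 0.01% Tween-20, 0.05% BSA; qHTS 6-point titration, ~60 µM downward; luminescence read.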
ELG1 genotoxic = inducers of genotoxicity in HEK293T ELG1-luciferase cells; HEK293T ELG1-luciferase reporter, luminescence, 16 h; Potency, µM (series often up to 46 µM), for inactives: top-dose activity change, positive = activation, actives largely listed as activators; 330,000 compounds, 1.3% hits; AID 504466; note: % of control where 0% means no effect; nearly all actives have a fitted effect of over 60% in size
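Step 1: seed 2,000 HEK293T ELG1-luciferase cells per well. Step 2: add compound or DMSO, incubate 16 hr at 37 °C. Step 3: ONE-Glo, 30 min at room temperature, read luminescence.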
Numbers without * were called inactive; ? = inconclusive; . = no result given; [ ] = remark or other dose. Sampled rows, rich in hits. Any-hit rate of the full collection: about 7.5%. Calls come from the whole dose curve; as a rule, active = well fitted curve in the direction sought with a large enough effect; inconclusive = small, poorly fitted or top-dose-only effect, or another doubt; inactive = no such curve, though single readings can be large; an effect the other way counts as inactive or inconclusive. Potency is the fitted concentration of half-maximal effect.

SMILES	Rab9 prom act	SMN2 splice up	NPC1 prom act	Luc counter	FLuc counter	ELG1 genotoxic
COc1ccc(-c2cc(-c3ccc(C)cc3)n[nH]2)c(O)c1	1.3µM*	.	1.3µM*	.	4.8µM*	?
O=C(Nc1ccc(-c2noc(COc3ccccc3Cl)n2)cc1)c1ccco1	?	11µM*	3.2µM*	-26%	11µM*	?
CCN(CC(=O)Nc1c(F)cccc1F)C(=O)C1CC(=O)N(CCc2ccc(OC)c(OC)c2)C1 (stereo not given)	-5%	.	-4%	.	0%	0%
COC(=O)CSc1ccc2c(N)c(C(=O)OC)sc2c1	2%	?	-2%	-4%	19µM*	0%
O=C(NCCSCc1c(F)cccc1Cl)c1ccc(CN2CCOCC2)cc1	2.5µM*	-17%	12%	-3%	-10%	-1%
COC(=O)CNC(=O)C1(CC(C)C)C=CCN1C(=O)c1ccccc1 (stereo not given)	.	?	.	-4%	.	.
CNS(=O)(=O)c1cc(S(=O)(=O)NC)c2cccc3c2c1NC3=O	0%	.	-3%	.	5%	-2%
COc1cc(-c2cc(C(=O)N3CCCCCC3)c3ccccc3n2)cc(OC)c1OC	-34%	.	-4%	.	-10%	1%
O=c1c(N2CCN(c3cccc(C(F)(F)F)c3)CC2)csc2ccccc12	.	.	.	.	0%	.
Cc1cc(=O)[nH]c2ccc(S(=O)(=O)Nc3ccc(O)cc3)cc12	0%	.	0%	.	-2%	15%
COc1cccc(N2CCN(S(=O)(=O)c3cn(C)c(C)n3)CC2)c1	.	.	.	.	0%	.
CCOc1ccc(-c2noc(-c3cccnc3)n2)cc1OC	25%	-5%	?	-5%	13µM*	12%
O=C(O)COc1ccccc1/C=N/NC(=O)COc1ccc(-c2ccccc2)cc1	-5%	.	-3%	.	4.8µM*	-3%
COc1cccc(CNC(=O)CSc2n[nH]c(-c3ccccc3Cl)n2)c1	.	.	.	.	-3%	.
C=CCNC(=O)N1CCCC(C(=O)c2cccc(OC(C)C)c2)C1 (stereo not given)	3.5µM*	.	?	.	17µM*	?
O=C(c1cc(COc2ccc(F)cc2F)on1)N1C[C@H]2CC[C@H]1C2	?	.	19%	.	?	25%
CCn1cc([N+](=O)[O-])c(C(=O)Nc2nc3ccc(OC)cc3s2)n1	0.32µM*	-4%	0.4µM*	-3%	24µM*	7%
CCc1ccc(C2=NN(C(C)=O)C(c3ccco3)C2)cc1 (stereo not given)	1.8µM*	13µM*	3.5µM*	?	8.5µM*	16µM*
O=C(/C=C/c1ccccc1Cl)NC1CCS(=O)(=O)C1 (stereo not given)	-4%	.	-3%	-1%	-2%	5%
O=C(c1cc(-c2ccc3c(c2)OCO3)on1)N1CCN(c2ccc(F)cc2)CC1	4%	-17%	-2%	1%	15µM*	0%
CCc1nc2ccc(C(=O)NCCc3ccc(OC)cc3OC)cc2nc1CC	.	.	.	.	-17%	.
CN1C(=O)c2ccccc2Sc2ccc(NC(=O)c3ccc(C#N)cc3)cc21	.	.	.	.	-3%	.
O=C(/C=C/c1cccs1)NC(=S)Nc1ccccc1	?	15%	19%	1%	27µM*	1%
COc1ccc2c(c1)C(=NNc1ccc(C(=O)O)cc1)c1cc(OC)ccc1-2	7%	.	2%	.	6µM*	2%
CCC(C)c1ccc(NC(=O)NCCN2CCCCC2)cc1 (stereo not given)	-3%	.	-2%	.	0%	-4%
SMILES	Rab9 prom act	SMN2 splice up	NPC1 prom act	Luc counter	FLuc counter	ELG1 genotoxic
Cn1nc(C(=O)N2CCC(C(N)=O)CC2)c2c1-c1ccccc1SC2	5%	.	-5%	.	5%	7%
COc1ccc(Cc2nnc(N/N=C/c3ccc(O)cc3)[nH]c2=O)cc1OC	-32%	-86%	-34%	3%	-3%	16%
COC(=O)c1ccccc1NCC(=O)c1ccc(OC)cc1	29%	.	?	.	?	7%
Cc1nc2c(-c3ccc(Cl)cc3)cnn2c(N)c1-c1ccc(F)cc1	?	.	15%	.	1.7µM*	6.5µM*
N/C(Cc1ccc(Cl)cc1Cl)=N\OC(=O)c1ccccc1	2%	-4%	0%	0%	-19%	0%
COc1ccc(C(=O)Nc2nnc(SCC(=O)NCc3ccco3)s2)cc1OC	18%	.	?	.	-3%	2%
Cc1ccc(C(=O)Nc2cccc(NC(=O)CN3CCCCC3)c2)cc1	9%	.	12%	.	19µM*	1%
Cc1ccc(SCC(=O)Nc2ccc(N3CCN(c4ccccc4)CC3)c(F)c2)cc1	-2%	-14%	3%	4%	4%	1%
COc1ccc(CNC(=O)CN2CCN(S(=O)(=O)c3ccccc3)CC2)cc1	3%	.	-1%	.	4%	-1%
Oc1ccc(-c2csc(-c3cccnc3)n2)c(O)c1	?	?	?	-1%	3µM*	?
Cc1ccccc1NC(=O)c1ccc2c(c1)OCCO2	?	?	?	-5%	1%[2.3 µM]	?
O=C(N/N=C/c1cccc([N+](=O)[O-])c1)c1ccc(CN2CCOCC2)cc1	13%	3%[1.84 µM]	-1%	-3%	?	-4%
O=C(Nc1ncn[nH]1)c1cccc(F)c1	-2%	.	-2%	.	0%	2%
O=c1cc(-c2ccccc2)nc2cc(-c3ccco3)[nH]n12	?	.	22%	.	3.4µM*	16%
C/C(=N/NC(=O)c1ccc(Cl)cc1Cl)c1cccnc1	16%	.	2%	.	?	1%
COc1cccc(C2N=C(c3ccccc3C)NO2)c1OC (stereo not given)	12%	.	19%	.	9.5µM*	?
COCCCNC(=O)COc1ccc(Br)cc1Cl	?	16µM*	?	0%	?	?
N#Cc1c(NC(=O)CSc2nnnn2C2CCCCC2)sc2c1CCCC2	-2%	.	7%	.	2%	0%
Cc1cc(C)c(C(=O)CSc2n[nH]c(=O)n2C2CC2)cc1C	-1%	-29%	0%	-4%	4%	-4%
CCCOc1ccc(/C=N/Nc2ccc(C(=O)O)cc2)c(OCCC)c1	?	-8%	8%	0%	5.4µM*	?
COc1ccc(C(=O)Nc2ccc(Cl)c(Cl)c2)c(OC)n1	?	3.2µM*	3%	-8%	0.95µM*	?
O=C(Nc1cccc(Cl)c1)c1ccc2c(c1)OCCO2	1.8µM*	.	1.3µM*	.	1.1µM*	2.1µM*

Source: PubChem (National Center for Advancing Translational Sciences (NCATS))
